# From PubChem
# Pf Dd2 inh = blocks growth of Plasmodium falciparum Dd2 parasites; P. falciparum Dd2 growth, SYBR Green, 72 h; active compounds read low; activity change, % at 10 µM; 94,000 tested, 2.3% active; AID 1159554; in the data active = activity change below about -80%; inconclusive = no clear call, values can overlap the other calls
# T cruzi growth-1 = blocks T. cruzi growth in NIH3T3 culture; T. cruzi beta-gal in NIH3T3, GalScreen luminescence, 90 h; inhibition, % at 8.34 µM; 77,000 tested, 5.9% active;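 active = mean inhibition above about 93%, with at least 55% of replicates each passing it, limit read from the data, passing the limit was not always enough; inconclusive = only one of those two conditions holds; inactive = neither condition holds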
# C diff HTS = blocks growth of Clostridium difficile; Clostridium difficile clinical isolate growth, OD600, 24 h; active compounds read low; growth activity, negative = inhibition, % at 16 µg/mL (by protocol); 86,000 tested, 0.25% active;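 active = mean growth activity at or below -80% and every replicate also at or below -80%; inconclusive = mean at or below -80% but some replicate above -80%; inactive = mean growth activity above -80%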
# T cruzi growth-2 = blocks T. cruzi growth in NIH3T3 host cells | 5,600 tested, 72% active | T. cruzi beta-gal in NIH3T3, GalScreen luminescence, 90 h | inhibition, % at 8.35 µM | shares compounds with T cruzi growth-1;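 active = mean replicate inhibition above about 95% and at least 55% of replicates individually reaching it, limit read from the data; inconclusive = only one of the two criteria is met; inactive = neither criterion is met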
# T cruzi growth-3 = blocks T. cruzi growth in NIH3T3 host cells; 5,600 tested, 21% active; T. cruzi beta-gal in NIH3T3, GalScreen luminescence, 90 h; shares compounds with T cruzi growth-1; inhibition, % at 2.09 µM; AID 651740;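 active = mean inhibition above about 95%, with at least 55% of replicates also reaching it, limit read from the data; inconclusive = meets just one of the two conditions; inactive = meets neither condition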
# NIH3T3 tox = cytotoxicity in mouse NIH/3T3 fibroblasts; 5,600 tested, 14% active; AID 651742; cytotoxicity (signal decrease), % at 8.35 µM; shares compounds with T cruzi growth-1; NIH/3T3 viability, CellTiter-Glo ATP luminescence, 90 h;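 active = mean signal decrease across replicates above about 35% based on untreated-well scatter, with enough replicates individually passing, limit read from the data; inconclusive = no rule stated though some were filed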
# NIH3T3 tox 2 = NIH/3T3 (mouse) viability loss; shares compounds with T cruzi growth-1; NIH/3T3 viability, CellTiter-Glo ATP luminescence, 90 h; inhibition, % at 24.9 µM; 5,600 tested, 56% active; AID 651744;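 active = mean loss of cell viability signal at or above a set limit, and enough replicates individually reaching it; inconclusive = meets only the mean limit or only the replicate share; inactive = meets neither condition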
# A number is an active result; . = inactive; ? = inconclusive; / = not tested or not shown. An excerpt weighted towards active compounds, which were near 6.8% of everything screened.
SMILES,Pf Dd2 inh,T cruzi growth-1,C diff HTS,T cruzi growth-2,T cruzi growth-3,NIH3T3 tox,NIH3T3 tox 2
COc1ccc(S(=O)(=O)Nc2ccc3c(c2)CC(=O)N([C@H](C)CO)C[C@H](C)[C@H](CN(C)C(=O)NC2CCCCC2)O3)cc1,.,.,.,/,/,/,/
CCCNC(=O)NC[C@@H]1[C@@H](c2ccc(C3=CCCC3)cc2)[C@H](CO)N1C(C)=O,.,.,.,/,/,/,/
COc1ccc(CN(C)C[C@H]2OCCCC[C@H](C)Oc3ccc(NC(=O)Nc4ccc(OC)cc4)cc3C(=O)N([C@H](C)CO)C[C@H]2C)cc1,.,106,/,103,.,.,25
Cc1ccc(S(=O)(=O)N(C)C[C@@H]2Oc3ncc(C#CCC(C)C)cc3C(=O)N([C@@H](C)CO)C[C@H]2C)cc1,.,117,.,104,.,.,102
C[C@H](CO)N1C[C@H](C)[C@@H](CN(C)C(=O)C2CCCCC2)OCCCC[C@H](C)Oc2ccc(NS(=O)(=O)c3ccc(F)cc3)cc2C1=O,.,.,.,/,/,/,/
N#C[C@@H]1N[C@@H](CO)[C@H]1c1ccc(C#CC2CCCC2)cc1,.,?,.,.,.,.,.
CC(C)C#Cc1ccc2c(c1)O[C@@H](CN(C)Cc1ccccc1)[C@@H](C)CN([C@@H](C)CO)S2(=O)=O,.,106,.,101,.,.,103
C[C@H]1CN([C@@H](C)CO)C(=O)c2cccc(NC(=O)Nc3cccc4ccccc34)c2O[C@H]1CN(C)C(=O)Nc1ccc(F)cc1,.,115.6,.,108.9,.,.,?
C[C@H]1CN([C@@H](C)CO)C(=O)c2cccc(NC(=O)Nc3ccc(F)cc3)c2O[C@H]1CN(C)C(=O)Nc1cccc2ccccc12,.,.,.,/,/,/,/
O=C(NCCN1CCCC1)[C@@H]1[C@@H](CO)[C@@H]2Cn3c(cccc3=O)[C@H]1N2C(=O)c1ccccc1,/,.,.,/,/,/,/
COc1ccc(S(=O)(=O)N(C)C[C@@H]2Oc3ccc(NC(=O)Cn4cnnn4)cc3C(=O)N([C@H](C)CO)C[C@H]2C)cc1,.,104.9,.,.,.,.,.
COc1ccccc1C#Cc1ccc([C@@H]2[C@@H](CO)N3CCCCN(C(=O)C4CCCC4)C[C@@H]23)cc1,.,117,.,102,98,.,105
CN1c2ccc(C3=CCCCC3)cc2[C@@H]2[C@@H](CCN2C(=O)C2CC2)[C@@H]1CO,.,/,.,/,/,/,/
CCC(=O)N1CCC2(CC1)CN(C(C)=O)[C@H](CO)c1[nH]c3cc(OC)ccc3c12,.,/,.,/,/,/,/
COc1ccc(NC(=O)N2CC3(C2)CN(CC2CC2)[C@@H](CO)c2c3c3ccc(OC)cc3n2C)cc1,.,/,.,/,/,/,/
CN(C)CC(=O)N[C@H]1CC[C@@H](CCn2cc(C3CC3)nn2)O[C@H]1CO,.,/,.,/,/,/,/
C[C@@H]1CN([C@H](C)CO)C(=O)Cc2cc(NC(=O)Cc3cn(C)c4ccccc34)ccc2O[C@H]1CN(C)Cc1ccccc1,.,.,.,/,/,/,/
C[C@H](CO)N1C[C@H](C)[C@@H](CN(C)Cc2ccc(C(F)(F)F)cc2)Oc2ccc(N(C)C)cc2CC1=O,.,132.7,.,107.7,96.9,.,71.9
CO[C@@H]1CN(C)C(=O)c2cc(NC(=O)C3CCCCC3)ccc2OC[C@H](C)NC[C@H]1C,.,.,.,/,/,/,/
O=S(=O)(NC[C@H]1[C@@H](c2ccccc2)[C@H](CO)N1CC1CC1)c1ccccc1,.,.,.,/,/,/,/
C[C@H]1CN([C@@H](C)CO)C(=O)c2cc(C#Cc3cccc(F)c3)cnc2O[C@H]1CN(C)C(=O)C1CC1,.,.,.,/,/,/,/
COc1ccc(CN(C)C[C@@H]2OCCCC[C@H](C)Oc3ccc(NS(=O)(=O)c4ccccc4)cc3C(=O)N([C@H](C)CO)C[C@@H]2C)cc1,.,.,.,/,/,/,/
COCC#Cc1ccc2c(c1)O[C@@H](CN(C)CC1CC1)[C@@H](C)CN([C@@H](C)CO)S2(=O)=O,.,/,.,/,/,/,/
COc1ccc(S(=O)(=O)N(C)C[C@@H]2OCCCC[C@@H](C)Oc3ccc(N(C)C)cc3C(=O)N([C@H](C)CO)C[C@H]2C)cc1,.,.,.,/,/,/,/
COc1ccccc1NC(=O)N1CC(=O)N2[C@H](CO)[C@H](c3ccc(-c4cccc(C)c4)cc3)[C@@H]2C1,.,/,.,/,/,/,/
SMILES,Pf Dd2 inh,T cruzi growth-1,C diff HTS,T cruzi growth-2,T cruzi growth-3,NIH3T3 tox,NIH3T3 tox 2
Cc1noc(C)c1S(=O)(=O)N(C)C[C@@H]1OCCCC[C@@H](C)Oc2ccc(NC(=O)Nc3ccccc3)cc2C(=O)N([C@@H](C)CO)C[C@@H]1C,.,/,.,/,/,/,/
COc1cccc(-c2ccc([C@H]3[C@@H](CO)N4CCCCN(C(=O)c5ccc(F)cc5)C[C@H]34)cc2)c1,.,108.1,.,108.1,.,.,104.1
C[C@H](CO)N1C[C@H](C)[C@@H](CN(C)CC2CCCCC2)OCCCC[C@H](C)Oc2ccc(NC(=O)Cc3ccccc3)cc2C1=O,.,.,.,/,/,/,/
CCNC(=O)[C@H]1[C@H](CO)[C@H]2Cn3c(ccc(C4=CCCCC4)c3=O)[C@@H]1N2CC,.,/,.,/,/,/,/
O=C(Nc1ccccc1)N1CCCCN2[C@H](CO)[C@H](c3ccc(C#CC4CC4)cc3)[C@@H]2C1,.,.,.,/,/,/,/
C[C@H]1CN([C@@H](C)CO)S(=O)(=O)c2ccc(C#CC3CC3)cc2O[C@@H]1CN(C)CC1CCOCC1,.,?,.,103,.,.,99
CCCN(C)C[C@@H]1OCCCC[C@@H](C)Oc2ccc(NC(=O)Nc3ccc(F)cc3)cc2C(=O)N([C@H](C)CO)C[C@H]1C,.,.,.,/,/,/,/
COc1ccc(C#Cc2ccc3c(c2)[C@@H]2[C@@H](CCN2C(=O)NC(C)C)[C@@H](CO)N3C)cc1,.,.,.,/,/,/,/
CN(C)C(=O)c1cccc(-c2ccc([C@H]3[C@@H](C#N)N(C(=O)C4CCC4)[C@H]3CO)cc2)c1,.,102.5,.,.,.,.,.
CC(C)NC(=O)N(C)C[C@@H]1OCCCC[C@H](C)Oc2ccc(NC(=O)C3CCCCC3)cc2C(=O)N([C@@H](C)CO)C[C@@H]1C,.,.,.,/,/,/,/
C[C@H](O)C#Cc1ccc2c(c1)O[C@H](CN(C)Cc1ccccc1)[C@@H](C)CN([C@@H](C)CO)S2(=O)=O,.,.,.,/,/,/,/
C[C@@H]1CN([C@H](C)CO)S(=O)(=O)c2ccc(C#Cc3ccccc3F)cc2O[C@H]1CN(C)C(=O)Cc1ccccc1,.,121.7,.,102.6,.,.,103.7
CC(C)C#Cc1ccc2c(c1)O[C@H](CN(C)Cc1ccccc1)[C@@H](C)CN([C@@H](C)CO)S2(=O)=O,.,106,.,.,103,.,106
